NCOA2 inhibitor: inhibits human steroid receptor coactivator 2. Q15596. HEK293 GAL4-SRC2 luciferase reporter, luminescence. inhibition, % at 9 µM. 0.17% of 370,000 active. AID 651957;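 active means inhibition above the mean inhibition of all tested compounds plus 3 SD, set per campaign, cut at about 52% in these data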
NCOA3 inh: inhibits human SRC3 coactivator | HEK293 GAL4-SRC3 luciferase reporter, luminescence | AID 588352 | inhibition, % at 3.6 µM | Q9Y6Q9 | 0.17% of 360,000 active;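 active means inhibition above a per-campaign cutoff, the mean of all compounds plus 3 SD, cut at about 60% in these data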;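 further: higher means less SRC3-driven luciferase light from the GAL4 reporter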
NR2F2 inh: inhibitors of human COUP-TFII (NR2F2) | 0.7% of 370,000 active | HEK293T NGFI-A luciferase reporter, luminescence | inhibition, % at 8.6 µM | AID 686940;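 active means inhibition above a per-plate cutoff, mean inhibition of test wells between control levels plus 3 SD, cut at about 38% in these data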;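 further: cells cotransfected with COUP-TFII expression vector driving the NGFI-A reporter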
LRH-1 inv ag: NR5A2 inverse agonism in reporter assay | O00482 | HEK293T StAR-luciferase reporter, LRH-1 transfected, 24 h | inhibition, % at 3.6 µM | 0.13% of 360,000 active | AID 602396;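 active means inhibition above the mean inhibition of all tested compounds plus 3 SD, cut at about 73% in these data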
Target sequence (O00482 whole entry, looked up): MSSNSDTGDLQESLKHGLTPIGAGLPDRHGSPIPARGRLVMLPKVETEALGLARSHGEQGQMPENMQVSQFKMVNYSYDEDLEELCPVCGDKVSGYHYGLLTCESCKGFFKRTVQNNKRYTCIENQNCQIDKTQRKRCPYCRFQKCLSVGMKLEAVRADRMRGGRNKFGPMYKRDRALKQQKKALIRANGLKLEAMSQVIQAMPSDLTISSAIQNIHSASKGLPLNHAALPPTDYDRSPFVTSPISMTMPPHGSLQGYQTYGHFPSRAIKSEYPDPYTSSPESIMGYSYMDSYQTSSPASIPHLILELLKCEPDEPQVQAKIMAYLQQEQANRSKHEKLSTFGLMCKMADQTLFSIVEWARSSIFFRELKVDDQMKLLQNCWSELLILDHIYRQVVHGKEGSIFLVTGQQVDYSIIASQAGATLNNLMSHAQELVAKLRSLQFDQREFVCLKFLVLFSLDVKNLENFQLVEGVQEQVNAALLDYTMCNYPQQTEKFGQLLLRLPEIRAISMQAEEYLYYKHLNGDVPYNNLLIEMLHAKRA
GalR3 antag: blocks the human galanin receptor 3. inhibition, % at 3 µM. 0.44% of 360,000 active. O60755. HEK293 GalR3-CNG cAMP membrane potential fluorescence; galR3 body fused to GalR1 C-terminus;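 active means inhibition above the screen-wide average plus 3 SD, cut at about 13% in these data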;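 further: forskolin and galanin both at EC90 stimulate the cells; cAMP rise reported by CNG channel membrane potential dye signal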
NCOA1 inh: inhibits human SRC1 coactivator; 0.12% of 360,000 active; inhibition, % at 3.6 µM; Q15788; HEK293 GAL4-SRC1 luciferase reporter, luminescence;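 active means inhibition above the campaign mean plus 3 SD, with each screening campaign given its own cutoff, cut at about 60% in these data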
VP16 Luc counter: VP16 inhibition counter-screen for COUP-TFII; shares compounds with NR2F2 inh; 25% of 2,500 active; inhibition, % at 8.5 µM; HEK293 Gal4-VP16 luciferase reporter, luminescence; AID 687007; in the data active means inhibition above about 13%
NR2F2 inh conf: COUP-TFII (NR2F2) inhibition, confirmation assay | shares compounds with NR2F2 inh | HEK293 NGFI-A luciferase reporter, luminescence | inhibition, % at 8.5 µM | 45% of 2,500 active;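 active means mean inhibition over three repeats above a set limit taken from the earlier primary screen, cut at about 38% in these data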
Of the large screens only hits and unclear results are named; the others gave an inactive call (follow-up assays come after a bar, where shown). Rows were chosen to be rich in hits. Some 1.1% of all compounds tested hit in one or more screens of this group.

O[C@@H]1[C@@H](O)[C@H](n2c3ccc(Cl)cc3c3ccc4c5cc(Cl)ccc5[nH]c4c32)OC[C@H]1O	none (no result: NCOA3 inh, LRH-1 inv ag, GalR3 antag, NCOA1 inh)
COC(=O)[C@]1(CNC(=O)C(C)(C)C)CC(=O)N(C)[C@@H]1c1ccccc1	none (no result: NCOA3 inh, LRH-1 inv ag, GalR3 antag, NCOA1 inh)
CCc1ccccc1NC(=O)CN(C)S(=O)(=O)c1ccc(-c2ccc(=O)[nH]n2)s1	none
Cc1c(C(=O)N2CCN(Cc3ccc4c(c3)OCO4)CC2)sc2ncnc(N3CCN(c4ccccc4F)CC3)c12	NR2F2 inh 46 | VP16 Luc counter inactive | NR2F2 inh conf 57
CC(C)(C)c1ccc(-c2nnc(SCC(=O)Nc3cccc4ccccc34)n2Cc2ccco2)cc1	NR2F2 inh 37.8 (no result: NCOA3 inh, LRH-1 inv ag, GalR3 antag, NCOA1 inh) | VP16 Luc counter inactive | NR2F2 inh conf inactive
CC(C)(C)c1ccc(C(=O)Nc2ccc(NC(=O)C(=O)O)cc2)o1	NCOA2 inhibitor 59, NR2F2 inh 42 | VP16 Luc counter inactive | NR2F2 inh conf inactive
Cc1ccc(CNC(=O)OC(C)(C)C)c(/C=C/S(=O)(=O)NCCc2ccccc2)c1	none (no result: NCOA3 inh, LRH-1 inv ag, GalR3 antag, NCOA1 inh)
COc1cccc(/C=N/Nc2nccnc2Cl)c1O	none
Cc1cccc(-c2noc(CCC(=O)NCc3ccco3)n2)c1	none
Cc1ccc(NC(=O)c2ccc(OCc3c(C)noc3C)cc2)cc1C	NR2F2 inh 38 | VP16 Luc counter inactive | NR2F2 inh conf inactive
COc1cc(/C=C/C(=O)c2ccc3c(c2)OCCO3)cc(Br)c1OCC(=O)N(C)C	NCOA2 inhibitor 55, NR2F2 inh 38 | VP16 Luc counter 31 | NR2F2 inh conf inactive
O=C(Nc1ccccc1O)c1ccc(NS(=O)(=O)c2cccc3cccnc23)cc1	NR2F2 inh 39.8 | VP16 Luc counter inactive | NR2F2 inh conf 38.1
N=c1c2c(n(Cc3ccc(Br)cc3)c3c1CCC3)CCCC2	NCOA3 inh 75, NR2F2 inh 68, LRH-1 inv ag 93 | VP16 Luc counter 24 | NR2F2 inh conf 61
CCCCCOc1ccc(/C=N/NC(=O)CSc2nnc(-c3ccc(OC)cc3)n2-c2ccc(C)cc2)cc1	none (no result: NCOA3 inh, LRH-1 inv ag, GalR3 antag, NCOA1 inh)
C[n+]1c2n(c3ccccc31)N=C(c1ccc(Br)cc1)CS2	NR2F2 inh 48 | VP16 Luc counter 20 | NR2F2 inh conf 51
Cc1[nH]c(=O)c(C#N)cc1-c1csc(-c2ccccc2)n1	none
COc1ccc(-n2c(COc3ccc(C)cc3)nnc2SCC(=O)Nc2ccc(S(=O)(=O)Nc3cc(C)nc(C)n3)cc2)cc1	none (no result: NCOA3 inh, LRH-1 inv ag, GalR3 antag, NCOA1 inh)
O=C(/C=C/c1cccs1)NC(=S)NNC(=O)c1ccccc1O	NCOA3 inh 80.4, NR2F2 inh 59.7, LRH-1 inv ag 88.3, NCOA1 inh 64.7 | VP16 Luc counter 21.4 | NR2F2 inh conf 62.8
CC1C/C(=C/c2ccncc2)C(=O)/C(=C/c2ccncc2)C1 (configuration not stated)	NCOA2 inhibitor 74, NR2F2 inh 87 | VP16 Luc counter 82 | NR2F2 inh conf 97
O=C(Nc1ccccc1)C1=C[C@@H](C2CCCCC2)C[C@@H](OCCCCO)O1	NR2F2 inh 40 | VP16 Luc counter inactive | NR2F2 inh conf inactive
COc1ccc2c(c1)CCCN2C(=O)C1CCCN(S(=O)(=O)c2ccc(Cl)s2)C1 (configuration not stated)	none (no result: NCOA3 inh, LRH-1 inv ag, GalR3 antag, NCOA1 inh)
Cc1nc2c(-c3ccc(Cl)cc3)cnn2c(N)c1-c1ccc(F)cc1	NR2F2 inh 52 | VP16 Luc counter inactive | NR2F2 inh conf 68
COC(=O)C1CN(Cc2cn(Cc3ccc(F)cc3)nn2)CCS(=O)(=O)N1Cc1ccc(OC)cc1 (configuration not stated)	none (no result: NCOA3 inh, LRH-1 inv ag, GalR3 antag, NCOA1 inh)
CCN(CC)S(=O)(=O)c1cccc(NC(=O)c2ccc(Br)cc2)c1	NR2F2 inh 39 | VP16 Luc counter inactive | NR2F2 inh conf inactive
CC(C)C(C#CC1CC1)N(Cc1ccc2c(c1)OCO2)C(N)=NC(=O)/C=C/c1ccccc1 (configuration not stated)	none (no result: NCOA3 inh, LRH-1 inv ag, GalR3 antag, NCOA1 inh)
COCCCN(Cc1cccs1)S(=O)(=O)c1csc(C(N)=O)c1	none
COc1ccc(NC(=O)CN(C)C(=O)c2cccc(S(=O)(=O)N3CCN(c4ccc(F)cc4)CC3)c2)cc1	NR2F2 inh 46 | VP16 Luc counter inactive | NR2F2 inh conf inactive
CC1CN(c2ccnc3cc(Cl)ccc23)CCN1C(=O)c1ccc(Cl)cc1 (configuration not stated)	NR2F2 inh 50 (no result: NCOA2 inhibitor, NCOA3 inh, LRH-1 inv ag, GalR3 antag, NCOA1 inh) | VP16 Luc counter inactive | NR2F2 inh conf inactive
O=C(NC1CCCCN(Cc2cccc(Cl)c2)C1=O)c1ccc2ccccc2c1 (configuration not stated)	none (no result: NCOA3 inh, LRH-1 inv ag, GalR3 antag, NCOA1 inh)
CCOC(=O)c1[nH]c2c(c1C)C(=O)CC(c1ccc(F)cc1)C2 (configuration not stated)	none
CCN1C=CC(=C2C(=O)c3ccccc3C2=O)C=C1	NCOA2 inhibitor 65.3, NR2F2 inh 70.0 | VP16 Luc counter 31.1 | NR2F2 inh conf inactive
O=C1CC(c2ccccc2)Sc2nc3ccccc3n21 (configuration not stated)	none
CCOC(=O)Nc1ccc2c(c1)[C@@]1(CC(=O)N(CC(C)C)C1c1ccccc1)C(=O)N2C (some centres not stated)	none (no result: NCOA3 inh, LRH-1 inv ag, GalR3 antag, NCOA1 inh)
Cc1cc(Br)ccc1NC(=O)CN(C)C(=O)C1CCN(c2ncnc3sc(C)c(C)c23)CC1	NR2F2 inh 47 | VP16 Luc counter inactive | NR2F2 inh conf inactive
Cc1cc(NC(=O)COC(=O)CCC(=O)c2ccc(F)cc2)no1	none
O=C1N(c2ccccc2)C[C@@H]2C[C@@H](c3cc4ccccc4o3)N3CCC[C@@]123	NCOA2 inhibitor 54.1, NCOA3 inh 87.8, NR2F2 inh 79.6, LRH-1 inv ag 95.3, NCOA1 inh 90.1 | VP16 Luc counter inactive | NR2F2 inh conf 73.5
COc1ccccc1-c1cccc2c3c([nH]c12)[C@@H]1C[C@H]2[C@@H](CN1CC3)[C@H](C)ON2C	none (no result: NCOA3 inh, LRH-1 inv ag, GalR3 antag, NCOA1 inh)
c1ccc2c(c1)Nc1ccncc1S2	NR2F2 inh 38 | VP16 Luc counter inactive | NR2F2 inh conf inactive
CCOC(=O)c1ccc2c(c1)n(CC)c(/C=C/N(C)c1ccccc1)[n+]2CC	none
Cc1ccc(C(=O)OCC(=O)c2cc(C)n(CC3CCCO3)c2C)cc1 (configuration not stated)	none
CC(=O)c1cccc(NC(=O)C2Cc3c(-c4cccc(C(C)=O)c4)ccnc3O2)c1 (configuration not stated)	NR2F2 inh 48 | VP16 Luc counter inactive | NR2F2 inh conf inactive
CCOC(=O)C1(Cc2ccc(OC)cc2)CCN(C(=O)c2sc(C)nc2C)CC1	none
CCCCCCCCCCCCCCCCn1cc[n+](C)c1	NR2F2 inh 47 | VP16 Luc counter inactive | NR2F2 inh conf 49

Bioassay records from PubChem BioAssay.
